Compound activity: PubChem, Broad Institute
The list is not random: actives were taken first. Their share in the collection is about 2%.
p53 PUMA act = mutant p53 pathway re-activators, primary screen, cell-based, SW480, luciferase, single point, HTS. SW480 PUMA-promoter luciferase, p53 mutant reactivation. activation, % at 9.98 µM. 28,000 compounds, 1.5% hits. AID 624151, 2012; in the data active = activation above about 52%; inconclusive = no clear call, values can overlap the other calls
ID4 SMM = binders of human ID4 protein, primary screen, biochemical, small molecule microarray, single point. calls only. Flag-ID4 binding, fluorescence F/B. DNA-binding protein inhibitor ID-4 (Homo sapiens), P47928. 31,000 compounds, 1.2% hits; call rule not given here;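 also: a binder raises fluorescence above local background on the spot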
Target sequence (P47928 whole entry, looked up): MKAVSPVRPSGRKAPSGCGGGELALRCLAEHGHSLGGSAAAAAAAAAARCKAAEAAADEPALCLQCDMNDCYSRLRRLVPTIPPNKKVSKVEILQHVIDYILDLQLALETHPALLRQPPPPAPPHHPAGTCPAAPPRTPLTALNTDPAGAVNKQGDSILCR
STK33 inh = STK33 kinase inhibitors, primary screen, biochemical, luminescence, ADP-Glo, MBP substrate. Serine/threonine-protein kinase 33 (Homo sapiens), Q9BYT3. inhibition, % at 12.5 µM. 27,000 compounds, 0.44% hits. AID 2322, 2010; in the data active = inhibition above about 20%; inconclusive = no clear call, values can overlap the other calls
Numbers stand for hits; n = inactive; u = inconclusive; x = no result shown; + = active, no number.

SMILES | p53 PUMA act | ID4 SMM | STK33 inh
COc1ccc(OC(C)C(=O)Nc2ccccc2C#N)cc1 (stereo unspecified) | n | n | n
Cc1nnc(SCC(=O)Nc2ccc(OC(F)(F)F)cc2)s1 | n | n | n
O=C1C=C(NCCc2ccccc2)CC(c2ccco2)C1 (stereo unspecified) | n | n | x
O=C(Cn1cnc2ccccc2c1=O)Nc1ccccc1Cl | n | n | n
Cc1ccc(C(=O)NCCN2CCOCC2)cc1S(=O)(=O)N1CCCCC1 | n | n | n
Cc1nnc(SCC(=O)c2c(C)[nH]c3ccccc23)s1 | n | n | n
C[C@H](CO)N1C[C@H](C)[C@H](CN(C)C(=O)Nc2ccccc2F)Oc2ncc(-c3ccc(F)cc3)cc2C1=O | n | n | x
COC(=O)Nc1sc2c(c1C(=O)NCc1ccco1)CCC2 | n | n | n
CC(C)(C)NS(=O)(=O)c1ccc(NC(=O)COc2ccc3ccccc3c2Br)cc1 | n | n | n
NS(=O)(=O)c1ccc(CCNC(=O)c2cc(-c3cccnc3)nc3ccc(Cl)cc23)cc1 | n | n | n
COc1ccc(CC(=O)Nc2cccc(-c3nnc(-c4ccc(C)cc4)o3)c2)cc1OC | n | n | n
Cc1nc(SCC(=O)NCc2ccccc2)c2c(C)c(C)sc2n1 | n | n | n
COCCNC(=S)N1CCN(Cc2ccco2)CC1 | n | + | n
O=C(OCc1cccc([N+](=O)[O-])c1)c1ccc(NC(=O)c2ccco2)cc1 | 69.6 | n | n
CN1CCc2cccc3c2[C@H]1Cc1ccc(O)c(O)c1-3 | x | n | 24
COc1ccc(NC(=O)N(C)C[C@@H]2Oc3ncc(/C=C/c4ccccc4)cc3C(=O)N([C@H](C)CO)C[C@@H]2C)cc1 | x | x | n
CCOC(=O)c1c(NC(=S)NCc2cc(C)n(C)n2)sc2c1CCCC2 | n | n | n
Cc1cc(=O)[nH]c(SCCCOc2cccc(Br)c2)n1 | x | x | n
CCOC(=O)c1c(NC(=O)CSc2ccccn2)sc(C)c1C | n | n | n
O=C(Nc1cccc(NC(=O)c2ncn[nH]2)c1)c1cccc(Cl)c1 | n | n | 32
Cc1ccc2nc(SCc3nc4ccccc4n3C)[nH]c2c1 | 62 | n | n
COc1ccccc1OCC(=O)Nc1cccc(-c2nnc(-c3ccccc3)o2)c1 | 94.9 | n | n
C[C@@H]1CN([C@H](C)CO)C(=O)c2cc(-c3cccc(F)c3)cnc2O[C@@H]1CN(C)C(=O)Nc1cc(F)ccc1F | n | n | x
Cc1cc(NC(=O)CSc2nnc(-c3ccccc3)n2-c2ccc(F)cc2)ccc1Br | n | n | n
CCc1cc2c(SCC(N)=O)ncnc2s1 | n | n | n
SMILES | p53 PUMA act | ID4 SMM | STK33 inh
COc1cc(NC(=O)COc2ccc(C(C)(C)C)cc2Br)c(OC)cc1Cl | n | n | n
CC(=O)c1ccc(NC(=O)CNS(=O)(=O)c2cccc(Cl)c2)cc1 | 68 | n | n
CN1CCN(S(=O)(=O)c2ccc(Sc3nc4ccccc4[nH]3)c3nsnc23)CC1 | n | + | n
CC(C)C(NC=O)C(=O)OCC(O)C(O)C(O)C(O)COC(=O)C(NC=O)C(C)C (stereo unspecified) | n | x | x
CC(=O)Nc1ccc(OCC(=O)Nc2ccc3c(c2)oc2ccccc23)cc1 | n | n | n
O=S(=O)(N[C@@H]1CCN(Cc2ccc(OCCO)cc2)C1)c1cc(Cl)ccc1Cl | x | x | n
CC(=O)Nc1ccc(C(=O)CSc2nc3ccccc3o2)cc1 | 56.3 | n | n
Cc1cc(OCC(=O)Nc2cccc(-c3nnc(-c4ccccc4)o3)c2)cc(C)c1Cl | u | n | n
CO[C@H]1/C=C\O[C@@]2(C)Oc3c(C)c(O)c4c(O)c(c(/C=N\N5CCN(C)CC5)c(O)c4c3C2=O)NC(=O)/C(C)=C\C=C/C(C)[C@H](O)[C@@H](C)[C@@H](O)[C@@H](C)[C@@H](OC(C)=O)[C@@H]1C (stereo partly specified) | n | x | x
Cc1cc(Cl)cc(Cl)c1OCC(=O)Nc1ccccc1[N+](=O)[O-] | n | n | n
COc1ccc(OC)c(S(=O)(=O)N2CCC(C(=O)Nc3cc(Cl)ccc3Oc3ccccc3)CC2)c1 | n | n | n
Cc1cc(C)nc(SC(C)C(=O)Nc2ccccc2)n1 (stereo unspecified) | n | n | n
COc1c2occc2c(OC)c2c(=O)cc(CO[C@@H]3O[C@H](CO)[C@@H](O)[C@H](O)[C@H]3O)oc12 | n | x | n
COc1ccc(S(=O)(=O)N(C)CC(=O)NC2CCCC2)cc1 | n | n | n
COc1ccc(OCC(=O)Nc2ccc(C)cc2[N+](=O)[O-])cc1 | 136 | n | n
COc1ccccc1C(=O)N1CCN(c2ccc([N+](=O)[O-])c(NCc3cccnc3)c2)CC1 | n | n | n
CC(=O)Nc1cccc(-c2nnc(SCC(=O)Nc3cccc(Cl)c3)n2C)c1 | n | n | n
O=C(O)CCCCCCC(=O)Nc1ccc(C2OC(CSc3ccncc3)CC(c3ccccc3)O2)cc1 (stereo unspecified) | x | + | x
COC(=O)c1c(-c2ccccc2)csc1NC(=O)C1CCCCC1C(=O)O (stereo unspecified) | n | n | n
CCc1cc2c(SCC(=O)c3ccc(C)cc3)ncnc2s1 | 65 | n | n
C[C@@H]1CCCCO[C@@H](CN(C)S(=O)(=O)c2cccs2)[C@@H](C)CN([C@@H](C)CO)C(=O)c2cc(NC(=O)CCCN(C)C)ccc2O1 | n | + | x
COc1ccc(-c2coc3c(OC)c(OC)cc(OC)c3c2=O)cc1 | x | n | n
COC(=O)Nc1sc2c(c1C(=O)NCc1ccco1)CCCC2 | n | + | n
COCC1CC(c2ccccc2)OC(c2ccc(NC(=O)CCCCCCC(=O)O)cc2)O1 (stereo unspecified) | x | + | x
O=C(O)C(Cc1ccccc1)N1C(=O)c2ccccc2C1=O (stereo unspecified) | 65.2 | n | n
SMILES | p53 PUMA act | ID4 SMM | STK33 inh
Cc1[nH]c2ccccc2c1C(=O)CSc1nnc2ccccn12 | 94.9 | n | n
COc1ccc(-c2coc3cc(OC(C)=O)cc(OC(C)=O)c3c2=O)cc1 | 130 | x | x
COc1ccccc1NC(=O)CSc1nc2ccccc2c(=O)n1-c1ccc(C)cc1 | n | n | n
COC(=O)c1ccccc1NC(=O)COc1ccc(C(C)C)cc1Br | 54 | n | n
O=C(NCCc1c[nH]c2ccccc12)NC1CCCCC1 | 84 | n | n
O=C(O)CCCc1c[nH]c2ccccc12 | n | + | n
CC(C)Oc1ccc2c(=O)cc(-c3ccccc3)oc2c1 | n | x | n
Cc1ccc(-c2cc(C(=O)NCc3ccco3)no2)cc1 | 73 | n | n
O=C(CSc1nc(Nc2ccccc2)nc(N2CCOCC2)n1)Nc1ccccc1Cl | n | n | n
COc1ccc(-c2nc3ccccc3s2)cc1NC(=O)COc1ccc(C(C)C)cc1 | n | n | n
O=C1c2ccccc2-[n+]2ccc3c([nH]c4ccccc43)c21 | n | x | n
C[C@@H]1CN([C@@H](C)CO)C(=O)c2cc(/C=C/c3ccccc3)cnc2O[C@H]1CN(C)C(=O)Nc1ccccc1F | n | + | x
COc1ccc([N+](=O)[O-])cc1NC(=O)COc1ccc(C(C)(C)C)cc1 | u | n | n
